Results taken from PubChem BioAssay.
A number with no mark means an inactive call. The source made the active and inactive calls. Cut-off read from the data, not from the text of the source: active = inhibition above about 33%; inactive = the rest.

Assay: VP16 transactivation reporter inhibitors, counter-screen for LRH-1 inverse agonist project, cell-based, luminescence, high throughput (AID 651615)
Settings: Gal4-VP16 luciferase reporter cells, at 3.6 µM, active compounds read high

SMILES | inhibition
CCCc1cc(=O)oc2cc3oc(C)c(C)c3cc12 | -5.27%
CCCc1cc(=O)oc2cc(C)cc(OCC(=O)Nc3ccccn3)c12 | 3.1%
CCOC(=O)C1CCN(Cc2cc(Cl)c3ccccc3c2O)CC1 | 2.83%
CCn1c2ccccc2c2cc(/C=N/n3cnnc3)ccc21 | 10.1%
O=C(COC(=O)C1CCCCC1)NCCc1ccccc1 | -5.95%
COCCn1c(C)cc(/C=C(\C#N)C(=O)OCC(=O)Nc2ccc(S(N)(=O)=O)cc2)c1C | -8.79%
Cc1ccc(NC(=O)COC(=O)CCC2CCCC2)c(Br)c1 | -5.49%
O=C(CCl)Nc1ccc2c(c1)OCO2 | -14.7%
O=C1C=C(NCc2ccco2)C2(CCCCC2)O1 | 10.7%
CCOc1ccc(CCNC(=O)COC(=O)Cc2c[nH]c3ccccc23)cc1OCC | -0.69%
CCOc1ccc(NC(=O)CSc2nc3[nH]ncc3c(=O)[nH]2)cc1 | -6.78%
Clc1ccc(COc2cccc(CNCc3ccncc3)c2)cc1 | 26%
O=C(COC(=O)c1ccc(=O)n(Cc2ccccc2)n1)Nc1ccc2c(c1)OCCO2 | -13.9%
COC(=O)c1ccc(NC(=O)CSc2nc3ncccc3[nH]2)cc1 | -13.4%
COc1ccc(CNC(=O)c2cccc3c(-c4cnn(C)c4)coc23)cc1OC | 36.4% (active)
COCc1cc(C)nc(SCC(=O)Nc2cc3c(cc2C#N)OCO3)c1C#N | -12.4%
CC1CC(=Cc2ccc(N)cc2)C(=O)O1 (centres undefined) | -23.5%
COc1ccccc1-n1c(SCC(=O)Nc2ccc(F)cc2)nc2c(c1=O)SCC2 | -9%
CC12CCC(=O)N1c1c(sc3nc(N4CCOCC4)c4c(c13)CCCC4)C(=O)N2 (centres undefined) | -1.67%
O=c1c2ccc(Cl)cc2nc(-c2cccc(C(F)(F)F)c2)n1O | 46.2% (active)

SMILES | inhibition
COc1ccc(NC(=O)CSc2nc(N)c(-c3ccccc3)c(=O)[nH]2)cc1 | -7.75%
CC(=O)c1ccc(-c2c(C)cc3oc(=O)cc(-c4ccccc4)c3c2C)cc1 | -3.38%
COc1ccc(-c2nc(C(N)=O)c3[nH]c(=O)n(-c4cccc(Cl)c4)c3n2)cc1OC | -5.48%
Oc1c(Cl)cc(CN2CCOCC2)c2cccnc12 | -5.55%
CC(=O)N1c2ccc(S(=O)(=O)N3CCC(C(=O)Nc4cccc(C)n4)CC3)cc2CC1C (centres undefined) | 51.9% (active)
Cc1cccc(NC(=O)COC(=O)c2cccs2)c1C | 9.54%
O=C1CC(c2cccc([N+](=O)[O-])c2)c2ccc3ccccc3c2N1 (centres undefined) | 9.31%
CC(=O)Nc1cc(-c2ccc(S(C)(=O)=O)cc2)cn2c(-c3ccc(F)cc3)cnc12 | -7.42%
O=C(Nc1cccc(S(=O)(=O)N2CCCCC2)c1)c1ccc([N+](=O)[O-])o1 | -4.21%
CC(=O)Nc1ccc(NC(=O)CSc2nc(N)c(NC(=O)c3ccco3)c(=O)[nH]2)cc1 | -7.2%
Cc1cc(N2CCN(C(=O)c3ccco3)CC2)n2nc(-c3cccc(F)c3)cc2n1 | -10.7%
O=C(COC(=O)Cc1ccccc1[N+](=O)[O-])NCc1ccc(Cl)cc1 | -5.74%
Cc1ccc(C)c(NC(=O)CSc2nnc(CCNC(=O)OC(C)(C)C)o2)c1 | -2.78%
COc1ccc2c(/C=C/c3cc[n+](C)cc3)c[nH]c2c1 | 50.9% (active)
Cc1ccc(S(=O)(=O)N2CC(O)CC2C(=O)OCC(=O)Nc2ccc([N+](=O)[O-])cc2C(F)(F)F)cc1C (centres undefined) | -5.69%
COC(=O)c1ccc(NC(=O)CSc2nnc(C)n2CC2CCCO2)cc1 (centres undefined) | -3.65%
O=C(Nc1ccc(N2CCOCC2)c(Cl)c1)c1ccc([N+](=O)[O-])o1 | -84.8%
Cc1c(NC(=O)c2cc(-c3cccs3)nc3ccccc23)c(=O)n(-c2ccccc2)n1C | 2.7%
COc1cc(C(=O)Nc2sc3c(c2C#N)CCN(C(C)=O)C3)cc(OC)c1OC | -16.2%
